This passage reports INHIBITION results from ChEMBL document CHEMBL4513216, “Probing the Open Global Health Chemical Diversity Library for Multistage-Active Starting Points for Next-Generation Antimalarials” (ACS Infect Dis, 2020).

The whole screen tested about 69,000 compounds, of which about 8,600 (12%) showed an effect of 50% or more. For the sample, strong results were picked, then their nearest neighbours and some compounds at random.

In this assay the test system is Plasmodium berghei. Nature of the assay: Screen against P. berghei liver stage (PbLuc), transformed with Luciferase, at 10uM. The note with it: tested at 10 uM. It is filed as functional, HepG2.
As to `CCOc1c(F)cccc1C(=O)N(CC)C(C)c1ccncc1` (stereo not given), the INHIBITION was 31.2%.
Consider `O=C1CC2(CCN(Cc3ccc4cccc(O)c4n3)CC2)CN1`, for which the INHIBITION was 58.6%.
For the molecule `COc1ccc(CN2CCC3(CC2)CCN(CCN(C)C)C3=O)cc1`, the INHIBITION is given as -17.1%.
Turning to `O=C(CC1CCCC1)Nc1ccc(-n2cc(Cl)cn2)nc1`, the INHIBITION came to -18.8%.
`c1cc(CC2CCCNC2)nc(NCCc2cnccn2)c1` (stereo not given): the INHIBITION is given as 32.3%.
Then `Clc1cccnc1OC1CCNCC1`, with 28.6%; and `COc1ccc(CCCN(C)C(=O)c2cc(Cl)c[nH]2)cc1OC`, with 16.6%.
Then `CC(C)Oc1ncccc1CNC(=O)NC(C)c1cccs1` (stereo not given), with 43.6%; and `CC(=O)c1c(C)nn(S(=O)(=O)c2ccc(C)cc2)c1C`, with -15.5%; and `COC(=O)C1CN(Cc2nc(C(C)(C)C)cs2)C[C@@H](C)O1` (stereo not given in full), with 21.7%.
`COc1ccccc1C(O)CNC(=O)NCc1cc[nH]n1` (stereo not given): the INHIBITION turned out to be 26.4%.
As for `CCOCc1cnc2n1CCN(C(=O)c1cn(C)c3ccccc13)C2C` (stereo not given), the INHIBITION is given as 57.5%.
Then `Cc1cccc(C2(CNC(=O)CO)CCCC2)c1`, with 21.5%; and `O=c1cc2c(nn1CN1CCN(c3ccccc3)CC1)CCC2`, with 16.6%; and `Cc1cccc(COc2ccc(C(C)NC(=O)CNC(N)=O)cc2)c1` (stereo not given), with 40.7%.
Then `CC(=O)NCc1noc2c1CN(Cc1cccs1)CC2`, with 6.83%.
Then `Cc1ccccc1C(=O)NC(C)c1cnn(C)c1` (stereo not given), with 40.8%.
Take `c1ccc(-c2cc(CN3C[C@H]4CC[C@@H](C3)N(CC3CC3)C4)on2)cc1`: the INHIBITION was 48.2%.
Turning to `Cn1cc(CN2CC[C@H]3O[C@@H](C(=O)NC4CC4)CC[C@H]32)cn1`, the INHIBITION was 62.4%.
Then `O=C(c1ccc(-n2cnnc2)cc1Cl)N1CCCC2(CCNC2)C1` (stereo not given), with 35.1%; and `Cc1nn(C)cc1-c1ccnc(N(C)Cc2noc(C(C)C)n2)n1`, with -147%; and `Cc1cnn(CC2CN(Cc3cccc(OC(C)C)c3)CCO2)c1` (stereo not given), with 70.3%.
Then `COc1ccc(CC2CCCN2CCCC#N)cc1` (stereo not given), with 35.9%.
Then `COCCN1CCCc2sc(C(=O)N3CCCN(C)CC3)nc21`, with 5.36%; and `O=C(CSC1=NS(=O)(=O)c2cc(F)ccc2N1)c1ccccc1`, with 10.2%; and `O=C(CCc1ccc2c(c1)OCO2)N1CCCCC1Cn1cccn1` (stereo not given), with -0.219%.
As for `COc1ccccc1-c1cc(C(=O)N2CCCC2)c2cnn(C)c2n1`, the INHIBITION was 44.1%.
Turning to `CCN(Cc1cccnc1)CC1CCCO1` (stereo not given), the INHIBITION was -0.113%.
For the molecule `COCCNc1ccc(CC2CCCNC2)cn1` (stereo not given), the INHIBITION turned out to be 44.3%.
Then `CC(=O)N1CCCc2sc(C(=O)Nc3ccc(C)nc3)nc21`, with 34.6%.
Then `CCn1cc(NC(=O)NCc2ccc3c(c2)OCCO3)cn1`, with 33%.
Then `O=C(NC[C@H]1OC[C@@H](NCc2ccccc2F)[C@@H]1O)Nc1ccccc1`, with -13.4%; and `Cc1ccc(S(=O)(=O)Nc2ccc(-n3cccc3C(=O)O)c(C)c2)cc1`, with 56%; and `CCn1cc(C(=O)N2CCCC(c3nccs3)C2)cn1` (stereo not given), with 56%.
With `Cc1occc(=O)c1OCc1noc(C(=O)NCC2CC2)n1`, the INHIBITION was 33.5%.
Take `CC(C)Oc1ccc(CN2CCN3CCN(C)CC3C2)cc1CO` (stereo not given): the INHIBITION worked out at -6.97%.
Then `Cc1noc(C)c1CN(C)C(=O)c1nc(N2CCCC2)ncc1Cl`, with 61.9%.
Then `COCCn1ccc(=O)c(OCC(=O)Nc2ccccc2)c1C`, with -93.2%; and `CCOCC1CN(Cc2ccc(OC)cc2)Cc2nn(CC3CC3)cc21` (stereo not given), with 33%.
For the molecule `CS(=O)(=O)N1CCCC1CS(=O)(=O)c1ccccc1` (stereo not given), the INHIBITION is listed as 66.9%.
Then `CNC(=O)C1(c2cnccn2)CCCN1C(=O)c1ccc(F)cc1` (stereo not given), with 3.91%.
Then `O=C1CCCCN1CCc1nc(C2(c3ccc(F)cc3)CCOC2)no1` (stereo not given), with -15.5%; and `CC(C)Cc1nnc(NC(=O)NC(CCO)c2cccs2)s1` (stereo not given), with 36%; and `Cc1c(NC(=O)CN2CCN(C3CCCC3)C(=O)C2)cnn1C`, with 7.85%.
Then `O=C(CNc1ccc(OC2CCOC2)cc1)NCc1ccc(F)cc1` (stereo not given), with -68.6%; and `CCS(=O)(=O)N1CC[C@H]2C(=O)N(Cc3cccnc3)CCO[C@H]2C1`, with -7.38%; and `c1cc(COC[C@@H]2CCC[C@@]23CNCCO3)ccn1`, with 68.2%.
`CC(C)[C@]1(O)CN(C(=O)CNC(N)=O)C[C@H]1C`: the INHIBITION is given as 39.9%.
For the molecule `CCC(NC(=O)CC1CCN(C(C)C)CC1)c1cn2cccnc2n1` (stereo not given), the INHIBITION is on record as 51.3%.
Then `Cn1ccnc1CN1CCC(Cc2ccccn2)CC1`, with 38.2%.
Then `Cc1occc1C(=O)NCC(=O)NCCOc1cccc(Cl)c1`, with -10.6%; and `CCc1noc(CNc2ccc(CC(=O)N3CCSCC3)cc2)n1`, with 28.5%.
Then `CC(C#N)CSc1ccccc1NCC(=O)NCc1ccccc1` (stereo not given), with 14.2%.
Turning to `CCc1cnc(C)nc1N1CCS(=O)(=O)CC1`, the INHIBITION is 57.3%.
On to `O=C(c1ccnc(N2CCOC(C(F)(F)F)C2)c1)N1CCOCC1` (stereo not given), for which the INHIBITION is 12.7%.
`CCc1c(C)nc2ccccc2c1N1CCC(NC(C)=O)CC1`: the INHIBITION is on record as 37.2%.
Then `CC(Cn1cccn1)NCc1cnc(N2CCCC2)nc1` (stereo not given), with 53.2%; and `NC(=O)NCC(=O)N1CCC2(CC1)c1ccccc1CC2O` (stereo not given), with 28.3%.
Then `CN(C)C(=O)COC[C@H]1CC[C@@H]2[C@@H](CCN2Cc2ccco2)O1`, with -11.6%; and `O=C(c1cc(-c2cccs2)nc2ccccc12)N1CCN(CCO)CC1`, with 68.4%; and `CCc1cc(CN(C)Cc2nc(-c3sccc3C)oc2C)on1`, with 1.37%.
Then `CCc1ncc(CN2CCC(Oc3ccccc3OC)CC2)cn1`, with -40%; and `O=C1CC(c2ccccc2)C2(CCN(Cc3ccncc3)CC2)N1` (stereo not given), with 8.64%; and `Cn1c(C(N)=O)cc2c1CN(C(=O)C1CC(=O)N(C(C)(C)C)C1)CC2` (stereo not given), with 48%.
Regarding `Cc1nc2n(n1)CC(NCC(=O)Nc1cc(C)on1)CC2` (stereo not given), the INHIBITION is 7.08%.
Then `CCn1c(C(=O)N2CCN(CC(C)O)CC2)cc2ccccc21` (stereo not given), with 35.7%.
For `Cc1n[nH]cc1CNc1ccc2c(c1)CN(C(=O)OC(C)(C)C)CC2`, the INHIBITION turned out to be 80.1%.
Then `c1ccc(Cc2noc(CN3CCCC3Cn3cccn3)n2)cc1` (stereo not given), with 1.78%.
Then `O=C(NCCn1ccnc1)N1CCCN(Cc2cccs2)CC1`, with -39.7%; and `Cc1cccc(CO[C@@H]2CC[C@H]3[C@H]2OCCN3Cc2ccsc2)n1`, with 16.6%.
Take `CN(C)CCN(C)c1nc(CCc2ccccc2)nc2c1cnn2C`: the INHIBITION came out at -13.4%.
Then `Nc1cc2c(nn1)CCN(C(=O)CCc1ccc3c(c1)OCO3)C2`, with 32.9%; and `Cn1cc(C(=O)N2CC[C@@H]3[C@@H]2CCN3c2ncc(F)cn2)cn1`, with 2.4%; and `CC(C)C[C@@H](CO)n1cc(-c2cncnc2)nn1`, with 28.4%.
Then `CC(NC(=O)NCCCn1cncn1)c1ccncc1` (stereo not given), with 33%; and `CC(C)C(=O)NCC(=O)NCC1CCN(c2cnn(C)c(=O)c2)CC1`, with 26.1%; and `Cc1cncc(C2CCCN(Cc3ccncc3)C2)n1` (stereo not given), with 60.4%.
Then `CS(=O)(=O)NCC1CCCN(C(=O)c2cccc(F)c2)C1` (stereo not given), with 38.5%; and `CCN(CC1CCCCO1)C(=O)CCNC(=O)c1ccccc1F` (stereo not given), with 28.5%; and `Cc1nc(CCCNC(=O)Nc2cc(F)cc(F)c2)n[nH]1`, with 55.5%.
In the case of `Cn1cccc1C(=O)N1CCCC2(CCCN2Cc2cccnc2)C1` (stereo not given), the INHIBITION stood at 56.9%.
Then `Cc1cccnc1N1CCN(C(=O)C(C)n2ccnc2C(C)C)CC1` (stereo not given), with 17.9%.
For `Cc1nc2c(c(=O)[nH]1)CN(C(=O)CCC1CCCN(C)C1)C2` (stereo not given), the INHIBITION came out at 48.2%.
Then `CC(=O)N1CCCC(c2ccc(N3CCOCC3)cn2)C1` (stereo not given), with -4.51%; and `Cc1ccc(C(=O)N2CCCC(Cn3cc(C(C)(C)N)nn3)C2)s1` (stereo not given), with 64%; and `c1cnc2c(CN3CCCCC3c3ccncn3)cnn2c1` (stereo not given), with 16.5%.
As for `Cc1cc(-c2cnc(N3CCNC(=O)C3)nc2-c2ccoc2C)on1`, the INHIBITION is 14.7%.
Then `O=C(NC1CC1)[C@H]1C[C@@H]2CCN(Cc3ccc4c(c3)OCO4)C[C@@H]2O1`, with 61.1%; and `CC(=O)N1CCCC(c2ccc(Br)cn2)C1` (stereo not given), with 29.2%.
Then `COc1cc(C)nc(N2CCN(C(=O)COCC3CC3)CC2)n1`, with 23.295%; and `Cc1cc(NC(=O)NCc2cccnc2OC2CCCC2)n(C)n1`, with 50.3%.
Take `CC(NC(=O)NC1CCN(Cc2ccncc2)CC1)c1ccccc1F` (stereo not given): the INHIBITION came to 68.9%.
Then `CC(C)(C)c1cc(C(=O)N2CCC(c3cnccn3)CC2)[nH]n1`, with 29.9%.
Then `CC(=O)N1CCC(NC(=O)Cc2nc3nc(C)cc(C)n3n2)CC1`, with 4.25%; and `O=C(Nc1cccc(N2CCCC2)c1)C1CCCN1c1nccs1` (stereo not given), with 48.9%.
As to `OCCc1ncnn1Cc1cccc(Cl)c1`, the INHIBITION is listed as 0.426%.
As for `CC1c2ncc(COCC3CC3)n2CCN1C(=O)c1ccnnc1` (stereo not given), the INHIBITION is listed as -27%.
Then `CC(C)N(CCNC(=O)c1[nH]nc2ccc(I)cc12)C(C)C`, with 58.2%; and `C[C@@H]1CC[C@@H](C)N1C(=O)c1cc(COc2ccccc2)[nH]n1`, with 36.7%.
Then `Cc1csc(C(Cc2cccs2)NCc2cc3c(cc2C)OCO3)n1` (stereo not given), with 45.45%; and `Cc1ncc(C(=O)NC2CCc3nccn3C2)c(C(C)C)n1` (stereo not given), with 11.6%; and `O=C(c1ccnnc1)N1CCC2(CC1)CN(c1ccccn1)CCO2`, with 33.4%.
Then `O=C([C@H]1C[C@H]2OCC[C@H]2N(Cc2ccccn2)C1)N1CCCCO1`, with 5.44%.
Consider `O=C(NC[C@]12COC[C@H]1CN(Cc1nccs1)C2)N1CCCC1`, for which the INHIBITION was -20.5%.
Then `CSc1nccn1-c1ccc(C(=O)NCC2CC2)cc1`, with 36.1%; and `O=C(c1ccc(F)cc1)N1C[C@H]2CCC[C@@]2(COCc2ccccn2)C1`, with 40.9%.
Then `CC(Cn1cncn1)NCc1ccc2nonc2c1` (stereo not given), with 12%; and `CCN(CC)C(=O)Cn1c(=O)n(Cc2ccco2)c2ncccc21`, with 51.5%.
As for `O=C(c1ccccc1)N1CCC2(CC1)CNc1c(F)cccc12`, the INHIBITION is 60.3%.
Then `Cc1ccc(OCc2occc2C(=O)N2C[C@@H]3C(CN(C)C)[C@@H]3C2)cc1` (stereo not given in full), with 32.2%.
